Measured values as given in publication PMC4336329 (PLoS ONE, 2015).
Among all 310,000 compounds or so, about 14,000 (4.5%) showed an effect of 50% or more. The effect is printed as a negative number. The sample holds strong results, similar compounds and a random draw of the others, so the mix is not that of the screen.

target: human ether-à-go-go-related gene (hERG) potassium channel (human, UniProt Q12809); test: primary screen, population patch clamp on CHO cells stably expressing hERG; higher = less effect of the substance
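Also: peak tail current of the secondary pulse compared with the same well before compound.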

Chain of human ether-à-go-go-related gene (hERG) potassium channel (Q12809 whole entry, looked up): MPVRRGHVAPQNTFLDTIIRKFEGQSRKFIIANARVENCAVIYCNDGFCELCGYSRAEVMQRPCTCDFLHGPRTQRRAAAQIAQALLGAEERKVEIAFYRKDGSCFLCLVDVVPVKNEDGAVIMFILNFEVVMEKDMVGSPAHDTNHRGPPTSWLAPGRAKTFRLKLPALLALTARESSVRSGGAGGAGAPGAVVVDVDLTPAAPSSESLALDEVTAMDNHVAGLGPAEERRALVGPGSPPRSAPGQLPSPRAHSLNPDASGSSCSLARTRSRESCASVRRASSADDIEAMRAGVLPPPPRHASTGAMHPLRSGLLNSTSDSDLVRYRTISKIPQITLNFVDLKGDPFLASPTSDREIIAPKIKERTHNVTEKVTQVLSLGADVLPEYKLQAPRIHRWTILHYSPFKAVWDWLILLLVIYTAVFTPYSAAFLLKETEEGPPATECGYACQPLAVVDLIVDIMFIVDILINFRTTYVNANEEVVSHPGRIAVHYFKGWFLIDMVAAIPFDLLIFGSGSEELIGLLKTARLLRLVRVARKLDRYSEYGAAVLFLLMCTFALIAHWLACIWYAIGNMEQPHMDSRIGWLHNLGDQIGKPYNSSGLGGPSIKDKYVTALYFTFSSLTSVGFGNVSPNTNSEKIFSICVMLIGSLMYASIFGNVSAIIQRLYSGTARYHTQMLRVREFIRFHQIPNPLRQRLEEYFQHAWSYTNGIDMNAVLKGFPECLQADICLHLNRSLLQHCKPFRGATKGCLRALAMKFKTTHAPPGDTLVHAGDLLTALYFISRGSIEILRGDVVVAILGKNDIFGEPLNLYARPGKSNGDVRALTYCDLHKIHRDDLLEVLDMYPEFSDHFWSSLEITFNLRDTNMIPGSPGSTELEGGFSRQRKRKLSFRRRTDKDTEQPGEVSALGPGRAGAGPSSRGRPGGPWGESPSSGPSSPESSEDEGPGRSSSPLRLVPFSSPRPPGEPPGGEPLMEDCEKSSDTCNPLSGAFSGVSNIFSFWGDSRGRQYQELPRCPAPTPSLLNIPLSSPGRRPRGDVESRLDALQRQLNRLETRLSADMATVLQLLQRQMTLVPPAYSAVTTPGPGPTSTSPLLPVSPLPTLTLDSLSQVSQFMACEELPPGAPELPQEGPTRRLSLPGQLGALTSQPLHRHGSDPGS

| SMILES | hERG current change (%, negative = inhibition) at 10uM [%] |
| --- | --- |
| CC(C)(CNc1ccc([N+](=O)[O-])cc1Cl)CNS(C)(=O)=O | -1.02 |
| C=CCc1ccccc1OCC(O)CN1CCOCC1 (centres unmarked) | 13.1 |
| CC1CCCN(CCCOc2ccc(Br)cc2Cl)C1.O=C(O)C(=O)O (centres unmarked) | -78.4 |
| Cc1ccccc1NC(=O)c1ccc(-n2cncn2)nc1 | -14.1 |
| Br.CCN(CC)CCn1c(=N)n(CCOc2ccccc2)c2ccccc21 | -53.6 |
| CCOC(=O)c1c(C)[nH]c(C)c1S(=O)(=O)N1CCOCC1 | 13.8 |
| Cc1cc(C)c[n+](-c2[nH]c(=O)sc2/C=N/N=C(\N)[S-])c1 | 22 |
| O=C(C1CCN(S(=O)(=O)c2cccnc2)CC1)N1CCN(c2ccc(Cl)cc2)CC1 | -56.2 |
| Cc1cc(C)nc(/N=C(\N)Nc2ccc(SC(F)F)cc2)n1 | -74.7 |
| Cc1ccc(S(=O)(=O)N2CCN(c3ccccc3)CC2)cc1C | 6.82 |
| COc1cccc(CCc2nnc(CCC(=O)NCCc3cccc(C)n3)o2)c1 | 24.7 |
| O=C(CCC(=O)N1CCSc2ccccc21)Nc1ccc(F)cc1 | -4.12 |
| COCCn1c(SCC(=O)Nc2cc(C(C)(C)C)nn2-c2ccccc2)nc2ccccc2c1=O | -4.39 |
| Clc1ccc(-c2c[n+]3c(n2-c2ccccc2)SCC3)cc1.[Cl-] | -62.7 |
| Cc1ccc(N(Cc2ccccc2)C(=O)c2cc(S(=O)(=O)N3CCOCC3)ccc2N2CCCC2)cc1 | 5.59 |
| O=C(NCC(c1ccco1)N1CCc2ccccc21)c1c(F)cccc1F (centres unmarked) | -7.53 |
| O=C(NCc1ccco1)C1CC(c2ccc(Cl)cc2)=NO1 (centres unmarked) | 1.47 |
| CCc1cccc(CC)c1NC(=O)COC(=O)Cc1ccsc1 | 21.2 |
| COc1ccc(OC)c(NC(=O)C2CCCN(S(=O)(=O)c3c(C)noc3C)C2)c1 (centres unmarked) | -16.8 |
| COc1ccc(C(=O)Nc2ccc(S(=O)(=O)N3CCCCC3C)cc2)c(OC)c1OC (centres unmarked) | -6.46 |
| CCCOc1ccc(N2C(=O)C3C(C(C)C)NC4(C(=O)c5ccccc5C4=O)C3C2=O)cc1 (centres unmarked) | -0.496 |
| Brc1ccc(C2=Nn3cnnc3SC2)cc1 | 13.6 |

| SMILES | hERG current change (%, negative = inhibition) at 10uM [%] |
| --- | --- |
| COc1ccc(NC(=O)C2CCN(S(=O)(=O)c3c(C)noc3/C=C/N(C)C)CC2)cc1 | -15.3 |
| CSc1sc(C)cc1/C=N/O | 6.46 |
| O=C(Nc1cccc(Cl)c1Cl)c1ccccc1OCC(=O)N1CCOCC1 | -13.5 |
| O=C(CNC(=O)c1ccccc1)NCc1nc2ccccc2[nH]1 | 3.76 |
| COc1cccc(NC(=O)CN(C)C(=O)CSCc2nc3scc(-c4cccs4)c3c(=O)[nH]2)c1 | -16.2 |
| Cc1ccc2[nH]c3c(=O)n(CCN4CCNCC4)cnc3c2c1 | 7.36 |
| Cc1ccc(NC(=O)c2cc([N+](=O)[O-])ccc2N2CCOCC2)cc1C | -42.3 |
| O=C(NS(=O)(=O)Nc1ccc(Cl)cc1)c1c[nH]c2ccccc12 | 23.2 |
| COc1ccc2nc(N3CCCC(C(=O)NCCCN4C(C)CCCC4C)C3)sc2c1 (centres unmarked) | -34.1 |
| CN(CC(=O)OCC(=O)Nc1ccccc1)S(=O)(=O)c1ccc(Cl)cc1 | -19.9 |
| COc1ccc(CC(=O)NCc2nnc(SCC(=O)c3ccc(OC)cc3)n2C)cc1 | -3.61 |
| Cc1occc1-c1nnc(SCC(=O)Nc2ccccc2)n1C | 9.72 |
| O=C(Nc1cccc(Cl)c1)NC1CCCCC1 | 8.14 |
| COc1ccc2c(c1)[C@H]1[C@H](CO2)[C@H](c2ccccc2)[C@]2(C)C(=O)N(CC3CCCO3)CC(=O)N12 (some centres unmarked) | -2.94 |
| O=C(NC(=S)Nc1ccccc1C(=O)O)c1cncc(Br)c1 | 23 |
| Cc1cc(OCc2nn[nH]n2)c2c3c(c(=O)oc2c1)CCC3 | 3.12 |
| COc1ccc(OC)c(C2=Nn3c(nnc3-c3ccco3)SC2)c1 | -12.6 |
| NC(=O)c1cccnc1Nc1cccc(F)c1 | -4.36 |
| CC1(C)Oc2ccc3ccc(=O)oc3c2/C(=C/NCCO)C1=O | 5.11 |
| Cc1ccc(NC(=O)c2oc3ccc(S(=O)(=O)N4CCOCC4)cc3c2C)c(C)c1 | 5.03 |
| Cc1nn(Cc2cccc(F)c2)c(C)c1NC(=O)c1c([N+](=O)[O-])c(C)nn1C | -9.72 |
| Cc1cccn2c(=O)c3cc(C#N)c(=NC(=O)c4cccnc4)n(CC4CCCO4)c3nc12 (centres unmarked) | -51.1 |

| SMILES | hERG current change (%, negative = inhibition) at 10uM [%] |
| --- | --- |
| Cl.Fc1ccc(C(OCCN2CCCC2)c2ccc(Br)cc2)cc1 (centres unmarked) | -75.8 |
| Cc1cc(C)nc(/N=C(\N)N(Cc2ccccc2)Cc2ccccc2)n1 | -70.6 |
| O=C(NCCc1ccccc1)c1ccc(-n2cnnn2)cc1 | -4.78 |
| Cn1c(SCC(=O)Nc2ccc(F)cc2)nc2c(c1=O)SCC2 | -6.44 |
| CCc1ccccc1Nc1nc(N)nc(COC(=O)CCNS(=O)(=O)c2ccccc2)n1 | -62.7 |
| Br.COCCn1c(-c2ccccc2)csc1=Nc1cccnc1 | -68.3 |
| Nc1c(C(=O)Nc2ccc(F)cc2)sc2nc(-c3ccco3)ccc12 | -9.67 |
| O=C(O)C1C2C=CC(C2)C1C(=O)NCc1cccs1 (centres unmarked) | 9.44 |
| Cc1cccc(Nc2nc(N)nc(CC(=O)CSc3ccc(Cl)cc3)n2)c1 | 4.27 |
| O=C(NCCS(=O)(=O)N1CCN(c2ccccc2)CC1)c1ccccc1F | 6.68 |
| CN1CCc2c(sc3c2C(=O)NC(/C=C/c2ccco2)N3)C1 (centres unmarked) | -27.4 |
| CC1CCC(CN2CCN=C2Nc2ccccc2)CC1 (centres unmarked) | -14.7 |
| O=S(=O)(O/N=C1\CCCc2ccccc21)c1ccccc1 | 7.59 |
| COc1cc(CNCCO)cc(Cl)c1OCc1ccc(Cl)cc1Cl.Cl | -7.34 |
| CC(=O)Nc1cccc(NC(=O)c2cccc(OCc3ccccc3)c2)c1 | 10.6 |
| Cc1cc(C)c2sc(N(CCN(C)C)C(=O)c3c(F)cccc3F)nc2c1.Cl | -2.23 |
| COC(=O)CSc1nc(C)c(Oc2ccccc2)c(=O)[nH]1 | 11.6 |
| O=[N+]([O-])c1ccc(NNS(=O)(=O)c2cc(Cl)ccc2Cl)nc1 | -68.8 |
| Cc1ccc(C)c(OCc2nc3ccc(S(=O)(=O)Nc4c(C)n(C)n(-c5ccccc5)c4=O)cc3[nH]2)c1 | 7.31 |
| Cc1[nH]nc(SCC(=O)N2CCCCCC2)c1[N+](=O)[O-] | 3.4 |
| O=C(NCC(=O)N1CCN(c2ccc(C(F)(F)F)cn2)CC1)c1ccc(Br)o1 | -71.8 |
| Cc1cccn2c(=O)c3cc(C(=O)NCCN4CCOCC4)c(=N)n(Cc4ccc(F)cc4)c3nc12 | -72.9 |

| SMILES | hERG current change (%, negative = inhibition) at 10uM [%] |
| --- | --- |
| CCOC(=O)C(Cc1ccc(Cl)cc1Cl)c1ccno1 (centres unmarked) | 14.3 |
| COc1ccc(C(CC(=O)N2CCOCC2)c2c(OC)cc(OC)c3ccc(=O)oc23)cc1 (centres unmarked) | -3.96 |
| CCOc1ccc(OCC(=O)Nc2ccc(S(N)(=O)=O)cc2)cc1 | -7.32 |
| CC(C)n1cc(CN2CCC(Oc3ccc(C(=O)N4CCCC4)cc3)CC2)cn1 | -9.96 |
| CCOC(=O)c1cc(C(O)(C(=O)OC)C(F)(F)F)c(/N=C/N(C)C)o1 (centres unmarked) | -6.94 |
| COc1ccc(S(=O)(=O)Cc2ccc(C(=O)NCCc3ccc(S(N)(=O)=O)cc3)o2)cc1 | 10.1 |
| Nc1c(C(=O)c2ccccc2)sc2nsc(SCCN3CCCC3)c12 | -38.2 |
| CC(NCc1ccc2c(c1)OCO2)C(=O)NC1CCCc2ccccc21.O=C(O)C(=O)O (centres unmarked) | -22.6 |
| COc1ccc(N2C(=O)CCC2=O)c(OC)c1 | 20.7 |
| O=C(CN1CCN(c2ccccc2)CC1)N1CCc2[nH]c3ccccc3c2C1 | -26.9 |
| Cc1ccc(CN=C(N)Nc2nc(C)cc(C)n2)cc1.Cl | -76.1 |
| CCOc1ccc(NS(=O)(=O)c2ccc(Cl)c(C(=O)N(C)Cc3cccnc3)c2)cc1 | -25.9 |
| CC(=O)c1cccc(S(=O)(=O)N2CCC(c3nc4ccccc4[nH]3)CC2)c1 | -56.6 |
| CC(=O)N(C)c1ccc(NS(=O)(=O)Cc2ccccc2)cc1 | -8.12 |
| COc1cccc(CNc2ncc(-c3ccccc3)n2C)c1 | -35.6 |
| Cc1ccc(S(=O)(=O)NCCCCCC(=O)N(C)C)cc1 | 6.32 |
| Cl.Fc1ccc(C(c2nnnn2Cc2cccs2)N2CCN(C3CCCC3)CC2)cc1 (centres unmarked) | -67.4 |
| c1ccc(CNCCC(Cc2ccccc2)c2ccco2)cc1 (centres unmarked) | -54.8 |
| Cc1cccc(N2CCN(C(=O)C3CCN(c4nnc(-n5cccc5)s4)CC3)CC2C)c1 (centres unmarked) | -55.8 |
| CC1(C)N=C(N)NC(Nc2ccccc2)=N1 | 2.96 |
